Eight compounds from PubChem BioAssay (NCI) can be followed below.

Holding throughout (test): NCI-60 one-dose screen, 48 h (100 = growth as untreated, 0 = no growth, -100 = all killed)
One assay deals with NCI-H23 lung. The note with it: 10 µM unless noted.
The test system of another assay is NCI-H226 lung. The following applies: 10 µM unless noted.
Another assay relates to NCI-H322M lung. The following applies: 10 µM unless noted.
In another assay the test system is HOP-62 NSCLC. The following applies: 10 µM unless noted.
For another assay, the system named is NCI-H460 lung. The following applies: 10 µM unless noted.
Another assay deals with HOP-92 NSCLC. The following applies: 10 µM.
A further assay deals with NCI-H522 lung. The note with it: 10 µM unless noted.
Another assay relates to A549/ATCC NSCLC. The note with it: 10 µM unless noted.
A further assay relates to 786-0 renal. The following applies: 10 µM unless noted.
For the next assay, the system named is COLO 205 colon. The note with it: 10 µM unless noted.
A further assay concerns DU-145 prostate. The following applies: 10 µM unless noted.
The test system of a further assay is K-562 leukemia. The following applies: 10 µM unless noted.
The next assay has as its system MALME-3M melanoma. The following applies: 10 µM unless noted.
In a further assay the test system is MDA-MB-231 breast. The following applies: 10 µM unless noted.
A further assay has as its system RXF 393 renal. The note with it: 10 µM unless noted.
A further assay concerns SF-268 CNS. The note with it: 10 µM unless noted.
The test system of the next assay is SF-295 CNS. The following applies: 10 µM unless noted.
A further assay deals with SF-539 CNS. The following applies: 10 µM unless noted.
The next assay deals with UACC-257 melanoma. The note with it: 10 µM unless noted.

About 83,000 compounds went through this panel and 20% of them were active in at least one assay; those are over-represented in the sample as a whole.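 Testing used 96-well plates and a 48-hour single-concentration exposure. Example: -40 means 40% of the starting cells died.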 A number with no mark means an inactive call. Activity calls are given as the source filed them. How the source made its calls: active means growth percent below 10; inactive means the rest.

Consider `O=S(=O)(NCCNc1nccc(-n2cnc3ccccc32)n1)c1ccc(Cl)cc1`, for which the growth with NCI-H23 lung was 101%; with NCI-H226 lung, 91.1%; with NCI-H322M lung it was 95.3%; in the assay with HOP-62 NSCLC, 95.4%; in the assay with NCI-H460 lung, 103%; with HOP-92 NSCLC it was 90.2%. For the same compound, the growth with NCI-H522 lung was 92.1%; in the assay with A549/ATCC NSCLC it was 103%; in the assay on 786-0 renal, 99%; with COLO 205 colon it was 104%; in the assay on DU-145 prostate it was 104%; in the assay on K-562 leukemia, 97.6%. Besides, the growth was 99.5% with MALME-3M melanoma; 90.6% in the assay on MDA-MB-231 breast; 117% with RXF 393 renal; 92.3% with SF-268 CNS; 96.7% in the assay on SF-295 CNS; 91.2% with SF-539 CNS. Moreover, the growth with UACC-257 melanoma is 103%.

On to `COc1ccc(-n2c(/C=C3\C(=O)Nc4ccccc43)ccc2CO)cc1`, for which the growth in the assay on NCI-H23 lung is 104%; in the assay on NCI-H226 lung it was 95.3%; in the assay on NCI-H322M lung, 104%; with HOP-62 NSCLC, 95.1%; in the assay on NCI-H460 lung, 113%; in the assay on HOP-92 NSCLC, 91.5%. The growth in the assay with NCI-H522 lung was 89.6%; with A549/ATCC NSCLC, 97%; in the assay with 786-0 renal, 99.1%; in the assay on COLO 205 colon it was 114%; in the assay with DU-145 prostate it was 106%; in the assay with K-562 leukemia, 90.9%. Moreover, the growth is 72.2% with MALME-3M melanoma; 95% in the assay with MDA-MB-231 breast; 99.7% in the assay with RXF 393 renal; 99.2% with SF-268 CNS; 105% in the assay on SF-295 CNS; 97.5% in the assay on SF-539 CNS. The growth with UACC-257 melanoma is 105%.

Regarding `NS(=O)(=O)c1ccc(Nc2nc(N/N=C/c3ccccn3)nc(Nc3ccccc3)n2)cc1`, the growth was -7.29% (active) with NCI-H23 lung; -49.1% (active) in the assay on NCI-H226 lung; -9.94% (active) in the assay on NCI-H322M lung; -28.6% (active) in the assay on HOP-62 NSCLC; 3.8% (active) with NCI-H460 lung; -46.6% (active) in the assay with HOP-92 NSCLC. The growth was -32.6% (active) with NCI-H522 lung; 35.1% with A549/ATCC NSCLC; 8.47% (active) in the assay with 786-0 renal; -42.1% (active) with COLO 205 colon; 4.85% (active) in the assay on DU-145 prostate; 12.3% with K-562 leukemia. In addition, the growth is -68.2% (active) with MALME-3M melanoma; -29.9% (active) in the assay with MDA-MB-231 breast; -74% (active) with RXF 393 renal; -22% (active) with SF-268 CNS; 0.752% (active) in the assay with SF-295 CNS; -42.1% (active) in the assay on SF-539 CNS. The growth with UACC-257 melanoma is -18.1% (active).

As to `O=C(CSc1nnc(-c2ccc(Cl)cc2)n1-c1ccccc1)Nc1ccc(Br)cc1`, the growth in the assay with NCI-H23 lung was 35.9%; in the assay on NCI-H226 lung it was -27.7% (active); with NCI-H322M lung, 0.91% (active); with HOP-62 NSCLC, -11.9% (active); in the assay on NCI-H460 lung it was 5.77% (active); in the assay with HOP-92 NSCLC, -37.7% (active). In addition, the growth in the assay with NCI-H522 lung is 12.1%; in the assay with A549/ATCC NSCLC it was 4.69% (active); with 786-0 renal, -83% (active); in the assay with COLO 205 colon it was 51.9%; with DU-145 prostate, 41.2%; in the assay with K-562 leukemia, 40.5%. Further, the growth was -3.16% (active) in the assay with MALME-3M melanoma; -29.8% (active) with MDA-MB-231 breast; -31.6% (active) in the assay with RXF 393 renal; 42.2% in the assay with SF-268 CNS; -34.3% (active) in the assay with SF-295 CNS; -66.7% (active) in the assay with SF-539 CNS. Further, the growth in the assay on UACC-257 melanoma is 50.3%.

For `COc1ccc(N2C(=O)c3cc(Cl)ccc3NC2SCc2ccccc2)cc1` (configuration not stated), the growth with NCI-H23 lung is 97%; in the assay with NCI-H226 lung, 96.2%; with NCI-H322M lung it was 97.1%; in the assay with HOP-62 NSCLC, 102%; in the assay on NCI-H460 lung it was 109%; in the assay with HOP-92 NSCLC, 92.1%. Further, the growth in the assay with NCI-H522 lung was 87.4%; in the assay on A549/ATCC NSCLC, 91.5%; in the assay on 786-0 renal, 92%; in the assay on COLO 205 colon, 114%; in the assay with DU-145 prostate, 106%; in the assay with K-562 leukemia, 88.9%. The growth in the assay with MALME-3M melanoma is 99.2%; with MDA-MB-231 breast it was 85.1%; in the assay on RXF 393 renal, 101%; with SF-268 CNS it was 98.3%; in the assay on SF-295 CNS it was 102%; with SF-539 CNS, 98.7%. Also, in the assay with UACC-257 melanoma, the growth was 97.7%.

Regarding `Cc1cc(C)n(C(=O)c2sc(=S)n(-c3ccccc3)c2N=Nc2c(N)n[nH]c2N)n1`, the growth in the assay on NCI-H23 lung is 104%; in the assay on NCI-H226 lung, 102%; with NCI-H322M lung, 101%; with HOP-62 NSCLC it was 103%; in the assay with NCI-H460 lung, 108%; with HOP-92 NSCLC, 114%. Besides, the growth is 93.2% with NCI-H522 lung; 102% in the assay on A549/ATCC NSCLC; 111% in the assay with 786-0 renal; 109% in the assay with COLO 205 colon; 110% in the assay on DU-145 prostate; 105% in the assay on K-562 leukemia. Moreover, the growth was 73.9% with MALME-3M melanoma; 89.2% in the assay with MDA-MB-231 breast; 116% with RXF 393 renal; 104% with SF-268 CNS; 104% in the assay on SF-295 CNS; 99.1% in the assay on SF-539 CNS. In addition, the growth with UACC-257 melanoma was 106%.

On to `CCN1CCN(Cc2cn(-c3ccc(S(N)(=O)=O)cc3)nn2)CC1`, for which the growth is 108% in the assay on NCI-H23 lung; 96.5% in the assay on NCI-H226 lung; 106% with NCI-H322M lung; 107% with HOP-62 NSCLC; 108% with NCI-H460 lung; 104% with HOP-92 NSCLC. Moreover, the growth in the assay with NCI-H522 lung is 97.8%; in the assay on A549/ATCC NSCLC, 109%; in the assay on 786-0 renal, 102%; in the assay on COLO 205 colon it was 109%; with DU-145 prostate it was 108%; in the assay on K-562 leukemia, 104%. For the same compound, the growth in the assay on MALME-3M melanoma was 111%; in the assay with MDA-MB-231 breast, 104%; in the assay with RXF 393 renal, 116%; in the assay on SF-268 CNS, 103%; with SF-295 CNS, 105%; in the assay on SF-539 CNS, 99.3%. The growth in the assay with UACC-257 melanoma was 107%.

Turning to `COc1cc(-c2nc(-c3ccccc3)[nH]c2-c2ccnc(NCCCNS(=O)(=O)c3cccc(F)c3)n2)ccc1Cl`, the growth with NCI-H23 lung was 53.4%; in the assay with NCI-H226 lung it was 42.1%; with NCI-H322M lung, 87.1%; in the assay with HOP-62 NSCLC, 54%; in the assay with NCI-H460 lung, 28.7%; in the assay on HOP-92 NSCLC, 65.1%. The growth was 32.6% with NCI-H522 lung; 38% with A549/ATCC NSCLC; 54.9% in the assay with 786-0 renal; 9.39% (active) in the assay on COLO 205 colon; 54.3% with DU-145 prostate; 23.4% in the assay on K-562 leukemia. The growth was 64.3% in the assay on MALME-3M melanoma; 64.8% with MDA-MB-231 breast; 36.1% in the assay on RXF 393 renal; 59.4% with SF-268 CNS; 25% with SF-295 CNS; 69.5% in the assay with SF-539 CNS. Besides, the growth in the assay with UACC-257 melanoma was 58.7%.
